ATXN2 expr inh: Primary qHTS for Inhibitors of ATXN expression; HEK-293 ATXN2-luciferase reporter, luminescence, 24 h; Potency, µM (doses to about 57 µM), for inactives: at the highest dose activity change, negative = inhibition, hits mostly inhibitors; 0.72% of 360,000 active; AID 1745845, 2022; also: % is scaled to controls: 0 for no effect and ±100 for the full control effect; nearly all actives have a fitted effect of over 55% in size
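qHTS (up to 57 uM final) was run with 24 h compound exposure of reporter cells at 37 °C. Each well was multiplexed: SteadyGlo luminescence measured ATXN2-luciferase expression after a fluorogenic Gly-Phe-AFC viability readout (25 uM final).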
Gal4-VP16 FLuc: VP16 counterscreen qHTS for inhibitors of ROR gamma transcriptional activity; Drosophila S2 Gal4-VP16 UAS-luciferase, luminescence, 20 h; Potency, µM (highest dose often 53.6 µM), inactives show at the top dose activity, negative = inhibition, most hits filed as inhibitors; 3.5% of 310,000 active;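 also: Gal4-VP16 expression switched on by copper sulfate through the metallothionein promoter; % is scaled to controls: 0 for no effect and ±100 for the full control effect; nearly all actives have a fitted effect of over 50% in size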
S2 tox: Viability Counterscreen for Primary qHTS for Inhibitors of ATXN expression; S2 cells (HEK-293 line with an ATXN2-luciferase reporter) viability, CellTiter-Fluor protease fluorescence, 24 h; AID 651635, 2014; 0.49% of 400,000 active; Potency, µM (series often up to 56.7 µM), most hits filed as cytotoxic; also: nearly all actives have a fitted effect of over 40% in size
HepG2 viability: qHTS for Inhibitors of TGF-b: Cytotox Counterscreen | AID 588856, 2011 | 0.76% of 410,000 active | HepG2 CAGA-GFP viability, ATP luminescence, 18 h | Potency, µM (series often up to 46.1 µM), without a hit: top-dose activity change, negative = cytotoxicity, most hits filed as cytotoxic
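HepG2 CAGA-GFP cells (1000/well, DMEM with 1% FBS) received compound, then TGF-beta at 500 pg/mL final, and were incubated 18 hours at 37 degrees C. Viability was read by CellTiter-Glo luminescence. Media-only wells were set as complete cell-killing and DMSO as no toxicity.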
TGFb inhibitor: qHTS for Inhibitors of TGF-b | Potency, µM (doses to about 46.1 µM), inactives show top-dose activity, negative = inhibition, most hits filed as inhibitors | AID 588855, 2011 | 1.2% of 410,000 active | HepG2 CAGA-GFP TGF-b/SMAD3 reporter, GFP fluorescence, 18 h; TGF-beta stimulated, 500 pg/mL final; also: % is scaled to controls: 0 for no effect and ±100 for the full control effect; nearly all actives have a fitted effect of over 65% in size
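HEPG2 CAGA-GFP, 1000 cells/well; 2 h settle, 37 C; cpd via pin tool; TGF-b 500 pg/mL final; 18 h, 37 C; GFP imaging ex488/em500-530; %Activity normalised to -TGF-b and +DMSO controls; CRC fit, curve class.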
RORgamma inh: qHTS for inhibitors of ROR gamma transcriptional activity; Drosophila S2 Gal4-RORgamma UAS-luciferase reporter, 20 h; Potency, µM (top dose mostly 53.6 µM), for inactives: at the top dose activity change, negative = inhibition, actives largely listed as inhibitors; 5.4% of 310,000 active; AID 2551, 2010; also: % is scaled to controls: 0 for no effect and ±100 for the full control effect; nearly all actives have a fitted effect of over 60% in size
Target sequence (P51450 whole entry, looked up, the tested form may be a part): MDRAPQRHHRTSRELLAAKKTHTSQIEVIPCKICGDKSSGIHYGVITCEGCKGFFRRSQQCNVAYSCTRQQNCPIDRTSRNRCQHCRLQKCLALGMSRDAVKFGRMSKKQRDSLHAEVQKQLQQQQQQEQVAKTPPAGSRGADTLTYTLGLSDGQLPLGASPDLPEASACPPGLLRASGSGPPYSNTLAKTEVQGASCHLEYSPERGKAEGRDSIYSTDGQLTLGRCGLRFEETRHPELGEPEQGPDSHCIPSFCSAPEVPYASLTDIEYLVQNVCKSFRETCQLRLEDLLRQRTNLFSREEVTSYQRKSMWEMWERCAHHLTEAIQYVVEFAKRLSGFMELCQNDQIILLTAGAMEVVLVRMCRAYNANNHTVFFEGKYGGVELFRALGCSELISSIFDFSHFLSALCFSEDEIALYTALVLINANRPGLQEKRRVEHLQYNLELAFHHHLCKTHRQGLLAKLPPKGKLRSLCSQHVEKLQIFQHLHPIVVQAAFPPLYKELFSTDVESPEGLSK
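A Gal4/UAS one-hybrid system in insect cells: metallothionein-promoter Gal4–ROR gamma fusion plus Photinus luciferase reporter. Copper sulfate 700 uM final, 20 hr ambient incubation, luminescent detection after 10 min with reagent.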
* marks the source's active call; other numbers are inactive results; i = inactive; ? = inconclusive; nt = not tested or not shown; [ ] = remark or other dose. A selection: hits, their analogues and other compounds. The true share with any hit is near 6.3%. Calls follow the shape of the dose curve; as a rule, active = well fitted curve in the direction sought with a large enough effect; inconclusive = small, poorly fitted or top-dose-only effect, or another doubt; inactive = no such curve, though single readings can be large; an effect the other way counts as inactive or inconclusive. Potency is read from the fitted curve at half-maximal effect.

SMILES	ATXN2 expr inh	Gal4-VP16 FLuc	S2 tox	HepG2 viability	TGFb inhibitor	RORgamma inh
CCCC(=O)Nc1nnc(CC(=O)N2CCCC2)s1	-4%	-6%	i	-12%	-1%	1.3µM*
CC(C)(CNC(=O)c1cnn(-c2nccc(-c3cccs3)n2)c1C1CC1)N1CCOCC1	nt	nt	i	nt	nt	nt
CC(C)(O)C#Cc1ccc(CN2CCc3nnc(CNC(=O)c4cccc(F)c4)n3CC2)cc1	nt	nt	i	nt	nt	nt
Cc1ccc(NC(=S)Nc2nc(CC(=O)Nc3ccccc3)cs2)cc1	1%	5.6µM*	?	-4%	-5%	1.4µM*
C(/CCc1ccccc1)=N\Nc1nc2ccccc2[nH]1	nt	-26%	i	-1%	?	11µM*
Cc1ccc(Cn2cc(CN3CC(N4CCCC4)CS3(=O)=O)nn2)cc1 (configuration not stated)	1%	nt	i	nt	nt	nt
COc1ccc(/C=C/c2cc(OC)c(OC)cc2CC[N+](C)(C)C)cc1	nt	-8%	nt	nt	nt	-10%
O=c1c2cn[nH]c2[nH]c(=S)n1-c1ccccc1Cl	-20%	-1%	i	-24%	0%	10µM*
COc1ccc(C(O)c2nc(-c3cc(F)cc(F)c3)cs2)cc1 (configuration not stated)	-17%	nt	?	-21%	3%	nt
O=C(Nc1nc(-c2ccccn2)cs1)c1cccc(-n2cnnn2)c1	nt	-5%	i	2%	-14%	5µM*
Cc1cccc(/C(N)=N/OC(=O)c2cccs2)c1	28%	?	i	1%	-9%	8.9µM*
CC(=O)c1c(C)oc2ccc(N(C(C)=O)S(=O)(=O)c3ccc(Br)cc3)cc12	-20%	nt	i	-29%	?	nt
CCOC(=O)C1=C(C)Nc2nnnn2C1c1cccc(OC)c1OC (configuration not stated)	5%	2%	i	-15%	15%	43%
COC(=O)c1ccc(/C=C/c2ccc3cccc(OC(C)=O)c3n2)cc1	40%	3.5µM*	i	-35%	?	5.6µM*
COc1ccc(Nc2cc(C(=O)NCCCN(C)Cc3ccccc3)c3ccccc3n2)cc1OC	nt	nt	nt	-61%	?	nt
CCOC(=O)c1cnc(-n2nc(C)cc2C)nc1N(CC)CC	-16%	4.5µM*	i	-22%	0%	1µM*
COc1cc(C(=O)OCC(=O)c2cc(C)n(C)c2C)cc(OC)c1OC	-15%	-3%	i	-19%	-5%	-1%
Cc1sc(NC(=O)c2ccco2)c(C(c2cccnc2)N2CCN(CCO)CC2)c1C (configuration not stated)	-19%	-7%	i	-22%	-18%	4%
O=C(NCc1ccccc1)c1cc(C2CCCN(C(=O)CCCc3ccccc3)C2)on1 (configuration not stated)	-1%	nt	i	-26%	-7%	nt
Cc1cccc(Cn2c(SCc3ccc(C(=O)NCCc4ccccc4)cc3)nc3ccncc32)c1	-29%	nt	?	-52%	7.9µM*	nt
O=C(NC(=S)Nc1nc(-c2ccccc2)cs1)c1cccnc1	-8%	-13%	i	-2%	-2%	4µM*
CC(C)c1c(C(=O)NCCN2CCOCC2)cnn1-c1nccc(-c2cccs2)n1	nt	nt	i	nt	nt	nt
COc1ccc(C2c3c(ncn(Cc4ccco4)c3=N)Oc3ccc4ccccc4c32)cc1 (configuration not stated)	-35%	8.9µM*	?	3%	-5%	18µM*
Cc1ccc(NC(=O)Cc2coc3ccc(C(C)C)cc23)cc1Cl	-8%	nt	?	-32%	11µM*	nt
CN(c1ccc(/C=C/c2ccccc2)cc1)P1(=O)NCCCO1 (configuration not stated)	nt	nt	nt	-19%	1%	nt
C/C(=N\Nc1nc(C)cc(-c2ccccc2)n1)c1ccc(O)cc1	-22%	?	i	-34%	?	?
CN(CCO)c1cc(Sc2nc3ccccc3s2)c2nonc2c1[N+](=O)[O-]	10µM*	13µM*	14µM*	-99%	?	11µM*
